Values joined by “and” are separate entries in the source; they are usually repeats but may differ in a detail not shown here. Identical values can stand only once. Inconclusive results are not listed. Some structures have more than one record in an assay (separate samples or runs), and their calls can disagree. Active and inactive are the calls of the source. Unless noted, the call rests on the fitted dose curve.
How the values were obtained:
[1] = qHTS assay to identify small molecule antagonists of the sonic hedgehog signaling (Shh) pathway (AID 1259369); further: nearly all actives have a fitted effect of over 45% in size; further: potency means the concentration at half of the fitted maximal effect
Method in brief: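 For antagonist detection, the reporter line received test compounds together with conditioned medium, incubated 24hr at 37 C, 5% CO2, then luminescence was recorded following 30min room-temperature luciferase reagent incubation.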

[2] = biological target: Estrogen receptor beta (Homo sapiens) (UniProt Q92731); test: qHTS assay to identify small molecule agonists of the estrogen receptor beta (ER-beta) signaling pathway (AID 1259377; active means well fitted activation curve with a large enough effect in the signal ratio in the repeat runs, not every such curve was filed as active; the % refers to the signal ratio)
Method in brief: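 ER-beta-UAS-bla HEK293T cells in medium with 2% charcoal-stripped FBS were exposed to compounds for 16 h at 37C. Beta-lactamase reporter activity was read as fluorescence after 2 h with LiveBLAzer B/G FRET substrate at room temperature.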

[3] = biological target: Estrogen receptor beta (Homo sapiens) (UniProt Q92731); test: qHTS assay to identify small molecule antagonists of the estrogen receptor beta (ER-beta) signaling pathway (AID 1259378; active means well fitted inhibition curve with a large enough effect in the signal ratio in the repeat runs, not every such curve was filed as active; the % refers to the signal ratio)
Method in brief: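 ER-beta-UAS-bla HEK293T (GripTite) cells in 2% charcoal-stripped FBS medium were preincubated 6 hr at 37C, dosed with compound, then stimulated with 1 nM E2 (final) for 16 hr; beta-lactamase reporter read by B/G FRET fluorescence after 2 hr substrate loading.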

[4] = qHTS assay to identify small molecule agonists of the androgen receptor (AR) signaling pathway in the presence of an antagonist - cell viability counter screen (AID 1259379; active means well fitted curve in the direction sought with a large enough effect in the repeat runs; an effect the other way counts as inactive or inconclusive;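 further: MDA-kb2 human breast cancer cells carrying an MMTV luciferase reporter; series mostly up to about 92 µM; nearly all actives have a fitted effect of over 25% in size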)
Method in brief: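 Seed MDA-kb2 at 3,000 cells/well; incubate 5 hr, 37C, 0% CO2. Add nilutamide to 3.0uM final, then pin compounds at 15 concentrations. Incubate 16 hr. Add CellTiter-Fluor at 15 hr, read fluorescence after 1 hr.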

[5] = qHTS assay to identify small molecule agonists of the estrogen receptor beta (ER-beta) signaling pathway - cell viability counter screen (AID 1259380; active means well fitted curve in the direction sought with a large enough effect in the repeat runs; an effect the other way counts as inactive or inconclusive; further: nearly all actives have a fitted effect of over 30% in size)
Method in brief: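 CellTiter-Glo read, 30 min RT, same wells as bla assay; cells ER-beta-UAS-bla HEK293T; 16 hr compound, 37C; medium 2% charcoal-stripped FBS.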

[6] = qHTS assay to identify small molecule antagonists of the estrogen receptor beta (ER-beta) signaling pathway - cell viability counter screen (AID 1259382; active means well fitted curve in the direction sought with a large enough effect in the repeat runs; an effect the other way counts as inactive or inconclusive; further: series mostly up to about 92 µM; nearly all actives have a fitted effect of over 55% in size)
Method in brief: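 In this multiplexed counter screen, cells were seeded at 2,000 per well in medium with 2% charcoal-stripped FBS and incubated 6 hr before compound and 1nM final E2 were added. Sixteen hours later, ATP-based luminescence reported viability.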

[7] = qHTS assay to identify small molecule agonists or antagonists of the thyroid stimulating hormone receptor (TSHR) signaling pathway - wild type cell line counter screen (AID 1259384)
Method in brief: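 Wild-type HEK293 cells were plated 18 h at 37 C/5% CO2, pin-dosed with compound plus Ro20-1724 medium, held 30 min at room temperature, then given cAMP-d2 and anti-cAMP-cryptate; fluorescence was read after 1 h. Fifteen concentrations, triplicate.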

[8] = biological target: Thyrotropin receptor (Homo sapiens) (UniProt P16473); test: qHTS assay to identify small molecule antagonists of the thyroid stimulating hormone receptor (TSHR) signaling pathway (AID 1259385); further: nearly all actives have a fitted effect of over 20% in size
Method in brief: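 TSHR-HEK293 cells were plated and held 18 h at 37C/5% CO2, then given compound plus Ro20-1724 and stimulated with TSH at 1.5 ng/mL final. After 30 min at room temperature, cAMP was detected with cAMP-d2/anti-cAMP-cryptate (1 h) by fluorescence.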

[9] = biological target: Estrogen receptor (Homo sapiens) (UniProt P03372); test: qHTS assay to identify small molecule agonists of the estrogen receptor alpha (ER-alpha) signaling pathway in the presence of an antagonist (AID 1259383); further: nearly all actives have a fitted effect of over 15% in size; further: potency means the concentration at half of the fitted maximal effect; on activation: top concentration of the series differs between compounds
Method in brief: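 Stably transfected VM7Luc4E2 reporter cells, kept 5 days in charcoal-stripped serum, received ICI-182,780 at 10.0nM final before compound addition. Following 22hr incubation at 37C and 5% CO2, luciferase signal was read by luminescence.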

[10] = biological target: Androgen receptor (Homo sapiens) (UniProt P10275); test: qHTS assay to identify small molecule agonists of the androgen receptor (AR) signaling pathway in the presence of an antagonist (AID 1259381); further: nearly all actives have a fitted effect of over 15% in size
Method in brief: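 Test compounds at 15 concentrations were incubated for 16hr with MDA-kb2 reporter cells in presence of 3.0uM nilutamide (final). Signal: ONE-Glo luciferase luminescence.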

Measured: Potency

Estrogen receptor (Homo sapiens), sequence (P03372 whole entry, looked up): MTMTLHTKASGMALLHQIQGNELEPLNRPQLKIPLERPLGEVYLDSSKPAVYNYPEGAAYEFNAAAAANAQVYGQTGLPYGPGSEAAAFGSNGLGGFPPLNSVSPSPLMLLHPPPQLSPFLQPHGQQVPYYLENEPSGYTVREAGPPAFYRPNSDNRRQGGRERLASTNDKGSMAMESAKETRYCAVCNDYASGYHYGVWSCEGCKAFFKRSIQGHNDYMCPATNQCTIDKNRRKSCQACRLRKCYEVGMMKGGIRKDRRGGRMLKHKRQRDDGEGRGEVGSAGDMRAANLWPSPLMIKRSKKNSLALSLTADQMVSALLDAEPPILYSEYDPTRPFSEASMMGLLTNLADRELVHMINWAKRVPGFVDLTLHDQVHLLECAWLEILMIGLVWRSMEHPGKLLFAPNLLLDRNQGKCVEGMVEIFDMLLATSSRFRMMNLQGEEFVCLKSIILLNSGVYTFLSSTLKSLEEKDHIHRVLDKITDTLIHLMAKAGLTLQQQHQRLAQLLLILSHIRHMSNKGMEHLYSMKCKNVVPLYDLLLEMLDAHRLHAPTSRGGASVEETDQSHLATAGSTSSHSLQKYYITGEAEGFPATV
Thyrotropin receptor (Homo sapiens), sequence (P16473 whole entry, looked up): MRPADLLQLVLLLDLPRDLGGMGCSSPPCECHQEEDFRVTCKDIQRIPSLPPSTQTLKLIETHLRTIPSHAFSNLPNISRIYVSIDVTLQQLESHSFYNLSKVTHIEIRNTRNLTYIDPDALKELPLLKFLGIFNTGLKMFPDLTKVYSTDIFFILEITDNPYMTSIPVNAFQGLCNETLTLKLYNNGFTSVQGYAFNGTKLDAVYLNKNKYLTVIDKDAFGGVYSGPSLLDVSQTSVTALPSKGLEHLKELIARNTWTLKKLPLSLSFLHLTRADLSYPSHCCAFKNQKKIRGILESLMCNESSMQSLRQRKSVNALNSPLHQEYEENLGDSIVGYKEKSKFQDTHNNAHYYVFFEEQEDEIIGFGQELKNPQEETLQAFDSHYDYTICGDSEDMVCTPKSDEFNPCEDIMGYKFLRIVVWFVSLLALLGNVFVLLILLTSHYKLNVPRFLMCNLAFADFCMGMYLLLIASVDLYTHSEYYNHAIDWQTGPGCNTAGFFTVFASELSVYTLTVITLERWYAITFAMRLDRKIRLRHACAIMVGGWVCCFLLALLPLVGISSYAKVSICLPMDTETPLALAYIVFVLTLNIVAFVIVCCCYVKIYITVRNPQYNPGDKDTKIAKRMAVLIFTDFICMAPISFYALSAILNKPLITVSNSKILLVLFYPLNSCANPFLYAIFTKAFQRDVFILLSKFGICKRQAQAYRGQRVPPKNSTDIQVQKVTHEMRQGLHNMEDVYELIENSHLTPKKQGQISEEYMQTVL
Estrogen receptor beta (Homo sapiens), sequence (Q92731 whole entry, looked up): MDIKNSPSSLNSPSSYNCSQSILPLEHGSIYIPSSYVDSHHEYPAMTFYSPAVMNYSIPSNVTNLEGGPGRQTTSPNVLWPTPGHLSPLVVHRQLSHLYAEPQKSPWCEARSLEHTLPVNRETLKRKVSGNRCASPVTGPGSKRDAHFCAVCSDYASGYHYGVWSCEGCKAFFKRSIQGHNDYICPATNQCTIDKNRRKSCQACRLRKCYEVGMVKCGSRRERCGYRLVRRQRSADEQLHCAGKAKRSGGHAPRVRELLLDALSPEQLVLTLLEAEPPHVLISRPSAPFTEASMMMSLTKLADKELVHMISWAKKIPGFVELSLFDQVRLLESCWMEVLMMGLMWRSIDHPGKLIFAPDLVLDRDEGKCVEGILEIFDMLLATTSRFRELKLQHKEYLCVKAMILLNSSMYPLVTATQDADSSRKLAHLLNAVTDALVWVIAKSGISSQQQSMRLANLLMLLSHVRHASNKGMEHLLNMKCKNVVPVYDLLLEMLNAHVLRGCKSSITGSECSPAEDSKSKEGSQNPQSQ
Androgen receptor (Homo sapiens), sequence (P10275 whole entry, looked up): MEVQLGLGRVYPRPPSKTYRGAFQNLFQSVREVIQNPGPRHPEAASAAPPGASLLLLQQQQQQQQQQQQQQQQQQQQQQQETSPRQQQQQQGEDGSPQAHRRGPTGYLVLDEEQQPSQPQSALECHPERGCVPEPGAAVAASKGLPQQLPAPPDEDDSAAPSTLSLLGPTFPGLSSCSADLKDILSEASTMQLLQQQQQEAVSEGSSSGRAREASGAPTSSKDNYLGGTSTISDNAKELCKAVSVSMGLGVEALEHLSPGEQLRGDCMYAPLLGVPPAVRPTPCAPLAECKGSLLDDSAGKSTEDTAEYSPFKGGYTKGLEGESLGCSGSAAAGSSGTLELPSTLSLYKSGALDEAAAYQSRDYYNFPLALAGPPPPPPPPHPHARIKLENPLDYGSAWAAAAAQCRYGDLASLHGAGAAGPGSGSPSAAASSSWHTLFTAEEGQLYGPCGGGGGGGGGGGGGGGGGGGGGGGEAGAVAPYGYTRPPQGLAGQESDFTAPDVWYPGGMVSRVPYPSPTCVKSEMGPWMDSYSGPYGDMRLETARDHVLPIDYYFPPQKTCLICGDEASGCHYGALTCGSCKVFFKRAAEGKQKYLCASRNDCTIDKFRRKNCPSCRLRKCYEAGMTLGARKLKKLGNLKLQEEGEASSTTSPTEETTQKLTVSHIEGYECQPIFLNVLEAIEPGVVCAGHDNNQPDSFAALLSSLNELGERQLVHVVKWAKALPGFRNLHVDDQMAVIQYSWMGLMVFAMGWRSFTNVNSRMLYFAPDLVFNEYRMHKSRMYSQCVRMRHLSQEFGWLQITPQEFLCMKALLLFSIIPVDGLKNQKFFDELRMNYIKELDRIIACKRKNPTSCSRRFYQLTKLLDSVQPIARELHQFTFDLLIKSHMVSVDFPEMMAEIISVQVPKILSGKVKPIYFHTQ

CN1Cc2c(N)cccc2C(c2ccccc2)C1 (centres undefined)
not listed: [9] | [10]
inactive: all other assays above

C=CC(C)(C)C
not listed: [10]
inactive: all other assays above

COCN(COC)c1nc(N(COC)COC)nc(N(COC)COC)n1
not listed: [10]
inactive: all other assays above

CO[Si](CCCNCCN)(OC)OC
8.76 µM (active) and inactive: [1]
not listed: [9]
inactive: all other assays above

CC(=O)CC(=O)N(C)C
not listed: [10]
inactive: all other assays above

CC(=O)C(C)C
not listed: [7] | [8] | [10]
inactive: all other assays above

O=C(O)Cc1c[nH]c2ccccc12
not listed: [8] | [9] | [10]
inactive: all other assays above

O=[N+]([O-])c1ccccc1C(F)(F)F
59.8 µM (active) and inactive: [9]
not listed: [7]
inactive: all other assays above

CCCCCCCCO
not listed: [10]
inactive: all other assays above

CCc1cccc(CC)c1N
not listed: [3] | [8]
inactive: all other assays above

C=C(C)CC(C)(C)C
not listed: [8] | [9] | [10]
inactive: all other assays above

N#CCC(=O)O
inactive and 54.5 µM (active): [1]
not listed: [8] | [10]
inactive: all other assays above

From PubChem BioAssay (Tox21)
